{
  "source": "the supplement of paper PMC10127200",
  "note": "Where a name gives a salt, the structure may show the parent alone.",
  "data": [
    {"system": "OVCAR4", "assay": "Euclidean distance of Cell Painting phenotypic profile (signed KS, 77 features) to DMSO centroid (dimensionless distance); 5 or 10 uM (library dependent); higher = stronger phenotypic change vs DMSO (phenoactivity)", "conditions": "48 h", "how_it_was_run": "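Harmony extracted 77 features from 20X confocal images (9 fields/well) of stained cells, scoring each as a signed Kolmogorov-Smirnov statistic against same-plate vehicle wells. The cells, five cancer lines and a healthy fibroblast line, had received library compounds for 48 h at 10 or 5 uM depending on library, with 0.1% DMSO final. Phenoactivity is the Euclidean distance from each plate-position-corrected, correlation-weighted, top-dose replicate-averaged profile to the median vehicle profile.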", "values": [
      {"molecule": "Cc1ccc(C(=O)N(CCCN)[C@@H](c2nc3cc(Cl)ccc3c(=O)n2Cc2ccccc2)C(C)C)cc1", "Euclidean distance": 3.78},
      {"molecule": "OC(CN1CCN(c2cccc(Cl)c2)CC1)C(c1ccccc1)c1ccccc1", "note": "(stereo not drawn)", "Euclidean distance": 1.16},
      {"molecule": "COc1cc(/C=C/C(=O)O)ccc1O", "note": "[Sodium ferulate]", "Euclidean distance": 1.46},
      {"molecule": "CS(=O)(=O)N1CCc2c(-c3cnc(N)nc3)nc(N3CCOCC3)nc21", "Euclidean distance": 2.01},
      {"molecule": "C=CCc1cccc(/C=N/NC(=O)CN2CCN(Cc3ccccc3)CC2)c1O", "Euclidean distance": 2.68},
      {"molecule": "O=C(NCCCNc1nc(Nc2cccc(NC(=O)N3CCCC3)c2)ncc1I)c1cccs1", "Euclidean distance": 4.44},
      {"molecule": "N[C@@H]1CCCCN(c2c(F)cc3c(=O)c(C(=O)O)cn(C4CC4)c3c2Cl)C1", "note": "[Besifloxacin HCl]", "Euclidean distance": 0.585},
      {"molecule": "C=CC(=O)Nc1cc(Nc2nccc(-c3cn(C4CC4)c4ccccc34)n2)c(OC)cc1N(C)CCN(C)C", "Euclidean distance": 1.92}
    ]}
  ]
}
